High-throughput results deposited in PubChem BioAssay by National Center for Advancing Translational Sciences (NCATS).
Shown are actives, neighbours in structure and some others; about 11% of the full set was active somewhere.
HEK cytotox – HEK 293 cell cytotoxicity; HEK 293 viability, ATP luminescence (CellTiter-Glo), 48-72 h; Potency, µM (doses to about 115 µM), without a hit: top-dose activity change, negative = cytotoxicity, actives largely listed as inhibitors; 94,000 compounds, 6.6% hits; AID 1345083; further: on the % scale 0 is the no-effect control and ±100 the full control effect; nearly all actives have a fitted effect of over 60% in size
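Cytotoxicity was scored by loss of ATP-coupled luminescence (CellTiter-Glo) in HEK 293 cells. Compound treatment ran 48 or 72 hr at 37 degree Celsius, 5% CO2, 95% humidity.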
3T3 cytotox – NIH 3T3 cell cytotoxicity; NIH 3T3 viability, CellTiter-Glo ATP luminescence, 48-72 h; Potency, µM (titrated, usually from 96.7 µM), inactives show at the top dose activity change, negative = cytotoxicity, usual class: inhibitors; 94,000 compounds, 4.3% hits; further: on the % scale 0 is the no-effect control and ±100 the full control effect; nearly all actives have a fitted effect of over 55% in size
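ATP-dependent luminescence (CellTiter-Glo) served as the viability signal for NIH 3T3 cells treated with compound for 48 or 72 hr at 37 °C.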
hNpr1 antagonist – blocks ANP-stimulated signaling of human Npr1 receptor. Potency, µM (series often up to 46.3 µM), for inactives: top-dose activity change, negative = inhibition, actives largely listed as inhibitors. P16066. 76,000 compounds, 1.6% hits. HEK293 hNpr1 GloSensor cGMP, ANP-stimulated luminescence; calls by dose curve; further: on the % scale 0 is the no-effect control and ±100 the full control effect; nearly all actives have a fitted effect of over 60% in size
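Compound pre-incubated 30 min at room temperature on GloSensor-loaded HEK293 cells stably carrying hNpr1 and the pGS-40F cGMP biosensor. Stimulation uses hNppA at 0.1 nM final; luminescence is taken at baseline and 20 min post-agonist.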
Luciferase inh – blocks purified firefly luciferase enzyme activity | P08659 | purified P. pyralis luciferase, luminescence, biochemical | Potency, µM (series often up to 115 µM), actives largely listed as inhibitors | 76,000 compounds, 2.5% hits | AID 1347043; further: on the % scale 0 is the no-effect control and ±100 the full control effect; nearly all actives have a fitted effect of over 65% in size
Target sequence (P08659 whole entry, looked up): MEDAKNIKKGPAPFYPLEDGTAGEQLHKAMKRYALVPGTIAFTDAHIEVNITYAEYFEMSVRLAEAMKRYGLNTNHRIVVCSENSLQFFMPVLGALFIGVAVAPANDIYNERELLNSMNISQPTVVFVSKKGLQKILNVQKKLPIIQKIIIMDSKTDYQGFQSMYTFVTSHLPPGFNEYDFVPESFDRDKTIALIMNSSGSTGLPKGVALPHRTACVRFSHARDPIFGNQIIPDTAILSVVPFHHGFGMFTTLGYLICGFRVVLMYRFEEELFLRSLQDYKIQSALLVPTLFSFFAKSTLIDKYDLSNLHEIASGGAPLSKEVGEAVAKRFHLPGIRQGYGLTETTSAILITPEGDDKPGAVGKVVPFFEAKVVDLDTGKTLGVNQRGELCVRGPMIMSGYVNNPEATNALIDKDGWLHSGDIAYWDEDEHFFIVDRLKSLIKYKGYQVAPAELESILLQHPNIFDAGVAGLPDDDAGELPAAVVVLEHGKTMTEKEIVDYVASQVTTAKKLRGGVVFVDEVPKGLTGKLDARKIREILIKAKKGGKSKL
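Cell-free enzyme assay, 10nM P. pyralis luciferase, luciferin and ATP each at 10uM. Inhibition profiled over a 6-point titration, read as luminescence.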
NPR1 antag cnf – hNpr1 antagonism, confirmation assay; shares compounds with hNpr1 antagonist; HEK293 hNpr1 cGMP GloSensor luminescence, ANP-stimulated; Potency, µM (top dose mostly 57.6 µM), inactives show top-dose activity change, negative = inhibition, hits mostly inhibitors; 1,400 compounds, 76% hits; AID 1347044; calls by dose curve; further: nearly all actives have a fitted effect of over 70% in size
Npr2 selectivity – hNpr2 antagonism, selectivity versus Npr1. Potency, µM (top dose mostly 57.6 µM), without a hit: at the top dose activity change, negative = inhibition, usual class: inhibitors. shares compounds with hNpr1 antagonist. 1,400 compounds, 67% hits. HEK293 hNpr2 GloSensor cGMP luminescence, CNP-stimulated; calls by dose curve; further: nearly all actives have a fitted effect of over 70% in size
FLuc counter – FLuc enzyme inhibition, Npr1 counter-screen | shares compounds with hNpr1 antagonist | 1,400 compounds, 0.7% hits | Potency, µM (doses to about 57.6 µM), for inactives: top-dose activity change, negative = inhibition, usual class: inhibitors | AID 1347047 | purified FLuc enzyme, luminescence, Km substrate; further: 0% is about no effect
GloSensor cGMP – counter-screen for Npr1 antagonists: GloSensor control cell line | shares compounds with hNpr1 antagonist | HEK293 GloSensor cGMP, SNP-stimulated, luminescence | Potency, µM (series often up to 57.6 µM), without a hit: at the highest dose activity change, negative = inhibition, hits mostly inhibitors | 1,400 compounds, 69% hits; calls by dose curve; further: on the % scale 0 is the no-effect control and ±100 the full control effect; nearly all actives have a fitted effect of over 70% in size
* marks the source's active call; other numbers are inactive results; i = inactive; ? = inconclusive; / = not tested or not shown; [ ] = dose if it differs, or a comment. Unless noted, the call rests on the fitted dose curve; in most records, active means well fitted curve in the direction sought with a large enough effect; inconclusive means small, poorly fitted or top-dose-only effect, or another doubt; inactive means no such curve, though single readings can be large; an effect the other way counts as inactive or inconclusive. Potency means the concentration at half of the fitted maximal effect.

SMILES	HEK cytotox	3T3 cytotox	hNpr1 antagonist	Luciferase inh	NPR1 antag cnf	Npr2 selectivity	FLuc counter	GloSensor cGMP
NC(=O)CN1C(=O)CO[C@H]2CN(Cc3ccccc3F)C[C@H]21	i	i	-1%[70.6 µM]	i	/	/	/	/
COc1ccc(CN2CCn3c(nnc3-c3cccnc3)C2)cc1	-5%	-13%	/	/	/	/	/	/
COCc1nc(-c2ccc(OC3CN(C(=O)NC(C)C)C3)cc2)no1	?	-22%	13µM*	i	24µM*	24µM*	-2%	24µM*
O=C(NCC1CC1)c1cn2cc(-c3cccc(C(F)(F)F)c3)sc2n1	?	-28%	/	/	/	/	/	/
Cc1csc(NC(=O)c2cnc3c(c2)N(C(=O)Cc2ccc(C(C)C)cc2)CCC3)n1	35µM*	?	22µM*	i	31µM*	35µM*	-13%[86.2 µM]	28µM*
CCN(Cc1ccccc1)C(=O)CCC1CCN(S(=O)(=O)c2ccccc2)CC1	?	28µM*	-21%	i	?	-20%	-2%	-13%
O=C1COCC2(CN1)CN(c1ccc(Oc3ccccc3)cc1)C2	?	?	7.1µM*	i	11µM*	9.9µM*	-4%[86.2 µM]	9.9µM*
Cc1ccc(SCCN(C)c2cc(C3CC(O)C3)nc(N)n2)cc1 (stereo unspecified)	28µM*	?	13µM*	i	24µM*	22µM*	4%	22µM*
COc1nccc(N2CCC(CC(=O)N(C)CCCc3c(C)nn(C)c3C)CC2)n1	?	?	11µM*	i	22µM*	?	1%	19µM*
CN(C)C(=O)NCCNC(=O)c1ccc(-c2cncnc2)cc1	0%[172 µM]	-18%[138 µM]	/	/	/	/	/	/
CNC(=O)c1cccc(NC(=O)c2nc(C(O)c3ccccc3F)oc2C)c1 (stereo unspecified)	79µM*	?	35µM*	i	31µM*	31µM*	2%[86.2 µM]	31µM*
O=C(N1CCC(c2ccccc2)CC1)C1(c2ccc(Cl)cc2)CCOCC1	?	?	/	/	?	?	4%	-19%
CN(C)Cc1cn2c(=O)n(C)cc(-c3cccc(OC(F)(F)F)c3)c2n1	?	?	5%[70.6 µM]	i	/	/	/	/
O=C(CCCc1ccccc1)N1CCCCC1c1nc(-c2ccncc2)n[nH]1 (stereo unspecified)	?	-35%	/	/	/	/	/	/
O=C(Nc1ccc(Cl)cc1)N1Cc2[nH]cnc2C[C@H]1c1nc(-c2ccccc2)no1	79µM*	32µM*	-22%[70.6 µM]	i	?	?	?	-26%[86.2 µM]
Cc1ccc(C(=O)N2CCC(n3cc(-c4nc(C5CC5)no4)nn3)C2)s1 (stereo unspecified)	?	-25%	16µM*	i	24µM*	24µM*	-2%	14µM*
COc1ccc(CN2C[C@@H](F)[C@@H](OCc3nc4ccccc4o3)C2)cc1	?	?	-23%[70.6 µM]	i	/	/	/	/
O=S(=O)(c1cc(F)cc(F)c1)N1CCC(C2CCNC2)CC1 (stereo unspecified)	-31%	?	0%	i	/	/	/	/
CN(CCc1ccccn1)C(=O)CCC[C@@H]1[C@H]2CCCN3CCC[C@@H](CN1Cc1cccnc1)[C@@H]23	3%	-6%	1%	i	/	/	/	/
CCOC(=O)C1CCN(C(=O)C2CCc3nnc(C4CCN([S+](=O)([O-])c5ccccc5Cl)CC4)n32)CC1 (stereo unspecified)	i	-14%	/	/	/	/	/	/
O=[S+]1([O-])NC2(CCN(Cc3ccc(OC(F)(F)F)cc3)C2)CNc2ccccc21 (stereo unspecified)	50µM*	?	?	i	9.7µM*	12µM*	0%	11µM*
CC1(c2noc(C3CCOCC3)n2)CCN(Cc2ccc(Cl)cc2F)CC1	?	-29%	13µM*	i	24µM*	24µM*	7%	22µM*
Cc1ccc(C)c(CN2C(=O)NC3(CCN(C(=O)Cc4cccc(F)c4)CC3)C2=O)c1	?	?	?	i	?	?	3%	?
COc1ccc(C(=O)N2C[C@@H](CO)[C@H](NC(=O)c3ccccc3)C2)c(OC)n1	i	-3%	/	/	/	/	/	/
CNC(=O)[C@@H]1C[C@H](Oc2cccnc2)CN1S(=O)(=O)c1ccc2c(c1)CCC2	-2%	-12%	-3%	i	/	/	/	/
SMILES	HEK cytotox	3T3 cytotox	hNpr1 antagonist	Luciferase inh	NPR1 antag cnf	Npr2 selectivity	FLuc counter	GloSensor cGMP
CC(C)(C)c1ccc(C(=O)N2CCC(c3n[nH]c(=O)n3Cc3ccc(F)cc3)CC2)cc1	?	?	11µM*	i	24µM*	22µM*	2%	22µM*
O=C(Nc1cccc(-c2cccc(Cl)c2)c1)C1CCN(Cc2cccc(O)c2)CC1	?	?	-28%	i	/	/	/	/
O=C(CCn1ccn2nc3c(c2c1=O)CCCC3)NCCCc1ccccc1	-4%	-5%	-1%	i	/	/	/	/
COCC(=O)N1CCN(C(=O)c2cccc(-c3ccccn3)c2)CC1	-14%	-17%	/	/	/	/	/	/
CCNc1cc(N2CCC(CCC(=O)N3CCCN(c4ncccn4)CC3)CC2)ncn1	?	-24%	?	i	24µM*	?	2%	24µM*
Clc1cnccc1CN1CCNc2cnc(Oc3ccccc3)cc2C1	89µM*	?	4µM*	i	6.3µM*	8.9µM*	3%[86.2 µM]	5µM*
CCc1cnc(N2CCC(Oc3cnc4c(ccn4CCN[S+](C)(=O)[O-])c3)CC2)nc1	?	?	6.3µM*	i	6.9µM*	9.7µM*	2%	6.9µM*
O=C(NCCc1ccncc1)C1c2ccccc2C(=O)N(Cc2ccccc2)C12CCCC2 (stereo unspecified)	?	?	-16%	i	/	/	/	/
CC(C)NC(=O)c1cc(C(C)(C)C)c2cccn2n1	-11%[172 µM]	-6%[138 µM]	/	/	/	/	/	/
COc1cccc(C(=O)N2CCCN(c3cc(-c4ccc(C)c(C)c4)[nH]n3)CC2)c1OC	40µM*	?	10µM*	i	24µM*	22µM*	-11%	24µM*
COc1ccc(C(=O)N2CCC(Cc3nc(-c4ccccc4)no3)CC2)cc1OC	?	?	2.8µM*	i	5.4µM*	6.9µM*	1%	5.4µM*
COc1ccc(OC2CCN(C3CCCC3)CC2)c(C(=O)NCCCN2CCCC2=O)c1	-22%	-12%	2%	i	/	/	/	/
